SARS PLpro yeast = qHTS of Yeast-based Assay for SARS-CoV PLP. Potency, µM (top dose mostly 32.9 µM), hits mostly activators. S. cerevisiae expressing SARS-CoV PLpro, growth rescue. hit rate 0.19% among 330,000. AID 485353, 2010; note: nearly all actives have a fitted effect of over 55% in size
NS1 inh = qHTS Assay for Inhibitors of Influenza NS1 Protein Function; Potency, µM (doses to about 46.1 µM); hit rate 0.4% among 270,000; note: actives are rising curves; nearly all actives have a fitted effect of over 50% in size
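Compounds were scored for reversing the slow growth caused by influenza A NS1 in S. cerevisiae, measured by optical density at 600 nm. Assay medium contained 2% galactose at pH 6.0; NS1-free yeast of the same strain were the positive control.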
CHX counter = Cycloheximide Counterscreen for Small Molecule Inhibitors of Shiga Toxin | cell reporter, cycloheximide protein synthesis inhibition counterscreen | max response, % | hit rate 12% among 300,000 | AID 2314, 2010; in the data active = max response mostly above about 13%, no sharp cut-off; inactive = mostly below about 14%; note: read at 38.3 µM for the half of the compounds with a filed dose
Shiga inhibitor = A qHTS for Small Molecule Inhibitors of Shiga Toxin | Vero cells, Shiga toxin protein synthesis inhibition reporter | hit rate 9.2% among 290,000 | inhibition, % at 38.7 µM | AID 2315, 2010; in the data active = inhibition mostly above about 28%, no sharp cut-off; inactive = mostly below about 43%
A number is an active result; . = inactive; ? = inconclusive; / = no result shown; ! = not confirmed by another sample. Hits are enriched below; roughly 12% of the tested compounds scored in any of these assays. Unless noted, calls come from the whole dose curve.

SMILES | SARS PLpro yeast | NS1 inh | CHX counter | Shiga inhibitor
CCOC(=O)Cc1csc(NC(=O)/C=C/c2ccco2)n1 | . | . | 25.3 | 59.5
CC(C)n1c(/N=C/c2ccccc2O)nc2ccccc21 | . | . | . | .
COc1cc(OC)cc(C(=O)N/N=C/c2ccc(OC)c(COc3ccc(F)cc3)c2)c1 | . | . | . | .
Cc1ccc(O)c(C(=O)/C=C/c2ccc3c(c2)OCCCO3)c1 | . | . | 81 | 155
O=C(Cc1ccccc1)Nc1nc2ccccc2s1 | . | . | 26 | 49
Cc1ccccc1/C=N/NC(=O)c1cccnc1 | . | . | 9.1 | .
O=C(O)c1cccc(N/N=C/C2=C(Cl)c3cc(Cl)ccc3SC2)c1 | . | / | 65 | 129
O=C(/C=C/c1ccco1)Nc1nc(-c2ccc(F)c(F)c2)cs1 | . | . | 18.3 | .
Cc1ccc(O)c(NC(=S)NC(=O)c2ccccc2Cl)c1 | . | . | 17 | .
COCC(=O)Nc1nc2ccccc2s1 | / | . | 29 | 50
Cc1ccc(S(=O)(=O)CCC(=O)OCC(=O)NC(=O)c2ccccc2)cc1 | . | / | / | /
O=C(NNC(=O)c1nn(-c2ccc(F)cc2)ccc1=O)c1ccc(C(F)(F)F)cc1 | . | . | . | .
COc1ccc2cc(C(=O)NCc3ccccc3)c(=O)oc2c1 | . | . | 13.1 | 43.2
Cc1ccc(NC(=O)OCc2ccccc2S(C)=O)cc1 (stereo not given) | . | / | 30.2 | .
Cc1ccc(-n2[nH]c(C)c(C=NCc3ccncc3)c2=O)cc1 | . | . | 38.8 | 52.9
Cc1ccc(Nc2nnc(SC/C(O)=C(\C#N)c3nc4ccccc4[nH]3)s2)c(C)c1 | . | . | . | .
CC(C)CN1CCC(=O)N(CCSc2ccc(Br)cc2)CC1 | . | . | . | 53!
O=C(Nc1nc(-c2ccc(Cl)cc2Cl)cs1)c1ccc(OCC2CCCO2)cc1 (stereo not given) | . | . | . | .
Fc1ccc(CNC(=S)Nc2cccc(C(F)(F)F)c2)cc1 | / | . | 13.4 | .
Cc1nc2nc(-c3ccccc3)cn2nc1C | / | . | 28.3 | 85.1
Cc1ccc(/C=C/c2onc(C)c2S(=O)(=O)N2CCC(C(=O)NC(C)(C)C)CC2)cc1 | . | . | . | .
Cc1sc(NC(=O)/C=C/c2ccco2)c(C(=O)OC(C)C)c1C | . | . | . | .
Cc1cc(C)cc(NC(=O)Cn2ncn3c(cc4ccccc43)c2=O)c1 | . | . | . | .
C/C(CC(=O)Nc1ccc(Cl)cn1)=N\NC(=O)Cc1cccs1 | . | . | 13 | .
COc1ccc(Oc2nccc(-c3ccccc3)c2C#N)cc1 | . | . | 77 | 133
SMILES | SARS PLpro yeast | NS1 inh | CHX counter | Shiga inhibitor
CC(C)n1nnnc1SCC(=O)Nc1cccc(F)c1 | . | . | . | .
CCOC(=O)C1CCN(C(=O)CN(c2cc(OC)ccc2OC)S(=O)(=O)c2ccccc2)CC1 | . | . | . | .
Fc1ccc(Nc2ncnc3sccc23)cc1 | . | . | . | .
CCC(C)n1c(S(=O)(=O)O)nc2ccccc21 (stereo not given) | . | . | . | .
O=C(c1cc2ccccc2o1)N1CCOCC1 | . | / | / | /
CCN(CC)c1ccc2cc(-c3nc4ccccc4[nH]3)c(=O)oc2c1 | . | . | 49.2 | 81.5
Cc1cccc(Nc2nc(NCc3ccco3)c3ccccc3n2)c1 | . | . | 11 | .
O=C(NCC1COCCO1)c1ccc(OC2CCN(CCc3ccccc3)CC2)cc1 (stereo not given) | . | . | . | .
CN(CC(=O)OCC(=O)NCC(F)(F)F)S(=O)(=O)c1ccc(Cl)cc1 | . | / | . | .
O=C(Nc1ccccc1)c1cccc(S(=O)(=O)N2CCCCC2)c1 | . | . | . | .
O=C(Nc1ccc(F)c(Cl)c1)Nc1cnccn1 | . | . | . | .
OC(COc1ccc(Cl)cc1)CSc1ccccn1 (stereo not given) | . | . | 27 | .
Oc1ccc(Nc2ncnc3c2oc2ccccc23)cc1 | . | . | 40 | 33
COC(=O)CSc1ccc(-c2nc3ccc(C)cc3[nH]2)cn1 | . | . | 19.6 | .
O=C(CN1C(=O)COc2ccc(Cl)cc21)NC1CC1 | . | . | . | .
COc1ccccc1C(=O)OCc1nc(N)nc(Nc2ccccc2C)n1 | . | . | 36.1 | .
Cc1ccnc(NC(=O)CCc2c[nH]c3ccccc23)c1 | . | . | 39.8 | 90.7
COc1ccccc1NS(=O)(=O)c1c(C)[nH]c(C)c1C(=O)N1CCCC1 | . | . | . | .
O=C1c2nccnc2C(=O)N1c1ccc(F)cc1 | . | / | . | .
Cc1cc(=O)oc2cc(NC(=S)NCc3ccccn3)ccc12 | . | . | . | 33.7
Cc1cc(NC(=O)COC(=O)c2ccccc2[N+](=O)[O-])no1 | . | / | 27.7 | .
CCCCN=C1NN=C(c2ccc(C)c(C)c2)CS1 | . | / | 44.3 | 87.3
COc1ccc(CCNC2=NCCS2)cc1OC | . | . | 41 | 32
COc1ccccc1N(CC(=O)NCc1ccccc1C)S(=O)(=O)c1ccc(C)cc1 | . | . | . | .
CC1CN(C(=O)/C(C#N)=C2\N=C(NC(=O)c3ccccc3Cl)c3ccccc32)CC(C)O1 (stereo not given) | . | . | . | .
SMILES | SARS PLpro yeast | NS1 inh | CHX counter | Shiga inhibitor
C#Cc1ccc([C@@H]2C=C(C(=O)OCC=C)O[C@H](OCc3ccc(CO)cc3)C2)cc1 | . | . | 30.8 | 23.2
O=C(NC12CC3CC(CC(C3)C1)C2)c1cccnc1Cl | . | . | . | .
O=C(NNC(=O)c1cc(-c2cccnc2)nc2ccccc12)Nc1ccc(Cl)cc1 | . | / | 45 | .
Cc1cc(CN(C)C(=O)CC2C(=O)NCCN2Cc2c(F)cccc2Cl)n[nH]1 (stereo not given) | . | . | . | .
Cc1ccc(-n2nc3c(n2)/C(=N/O)CC/C3=N\O)cc1 | . | . | 43.7 | 48.5
Cc1cc(-c2ccccc2)n[nH]1 | . | / | . | .
Cc1scc(C(=O)N/N=C/c2ccc(Cl)s2)c1C | . | . | 47 | 50
COc1cc(OC)cc(C(=O)NNC(=O)CCC(=O)c2cc(C)sc2C)c1 | . | / | / | /
Cc1cc(C(=O)NC2CCCc3c2cnn3-c2cc(F)cc(F)c2)nn1C (stereo not given) | . | . | . | 25
Nc1nn(-c2ccccc2)c(N)c1N=Nc1cccc(F)c1 | . | . | 62 | 88
Cc1sc2c(c1C)CN(C1CC(C)(C)NC(C)(C)C1)CN2C(=O)c1ccco1 | . | . | 23 | 44
COCCNC(=S)N/N=C(\C)c1ccccc1O | . | . | 31 | 94
Cc1ccc(NC(=O)CNC(=O)N2CC(=O)Nc3ccccc32)cc1F | . | . | . | .
CCOc1ccccc1CN1CCN(Cc2csc(C(C)=O)c2)CC1CCO (stereo not given) | . | . | . | .
Cn1cc(/C=C/C(=O)N2CCCC(C(=O)c3cccc(C(F)(F)F)c3)C2)cn1 (stereo not given) | . | . | . | .
C=CCn1cnc2c(oc3ccccc32)c1=O | . | . | 25.1 | .
O=C(NNC(=O)c1ccccc1OCc1ccc(F)cc1)c1ccccc1O | . | . | 14.7 | .
COc1ccccc1CCNC(=O)C1(C)CC1(Cl)Cl (stereo not given) | . | . | 15 | .
CC(=O)NNc1ncnc2c1cnn2-c1ccccc1 | . | / | . | .
Cc1ccc(/C=N/NC(=O)c2c[nH]c3ccccc23)o1 | . | . | 20 | 72

Assay outcomes: PubChem, National Center for Advancing Translational Sciences (NCATS)
